Measured values: the supplement of paper PMC11732987, “Enantioselective OTUD7B fragment discovery through chemoproteomics screening and high-throughput optimisation” (Communications Chemistry, 2025)
Values without a mark were called inactive.

Target: T1, ALG13 (UniProt Q9NP73)
T1 sequence (whole entry): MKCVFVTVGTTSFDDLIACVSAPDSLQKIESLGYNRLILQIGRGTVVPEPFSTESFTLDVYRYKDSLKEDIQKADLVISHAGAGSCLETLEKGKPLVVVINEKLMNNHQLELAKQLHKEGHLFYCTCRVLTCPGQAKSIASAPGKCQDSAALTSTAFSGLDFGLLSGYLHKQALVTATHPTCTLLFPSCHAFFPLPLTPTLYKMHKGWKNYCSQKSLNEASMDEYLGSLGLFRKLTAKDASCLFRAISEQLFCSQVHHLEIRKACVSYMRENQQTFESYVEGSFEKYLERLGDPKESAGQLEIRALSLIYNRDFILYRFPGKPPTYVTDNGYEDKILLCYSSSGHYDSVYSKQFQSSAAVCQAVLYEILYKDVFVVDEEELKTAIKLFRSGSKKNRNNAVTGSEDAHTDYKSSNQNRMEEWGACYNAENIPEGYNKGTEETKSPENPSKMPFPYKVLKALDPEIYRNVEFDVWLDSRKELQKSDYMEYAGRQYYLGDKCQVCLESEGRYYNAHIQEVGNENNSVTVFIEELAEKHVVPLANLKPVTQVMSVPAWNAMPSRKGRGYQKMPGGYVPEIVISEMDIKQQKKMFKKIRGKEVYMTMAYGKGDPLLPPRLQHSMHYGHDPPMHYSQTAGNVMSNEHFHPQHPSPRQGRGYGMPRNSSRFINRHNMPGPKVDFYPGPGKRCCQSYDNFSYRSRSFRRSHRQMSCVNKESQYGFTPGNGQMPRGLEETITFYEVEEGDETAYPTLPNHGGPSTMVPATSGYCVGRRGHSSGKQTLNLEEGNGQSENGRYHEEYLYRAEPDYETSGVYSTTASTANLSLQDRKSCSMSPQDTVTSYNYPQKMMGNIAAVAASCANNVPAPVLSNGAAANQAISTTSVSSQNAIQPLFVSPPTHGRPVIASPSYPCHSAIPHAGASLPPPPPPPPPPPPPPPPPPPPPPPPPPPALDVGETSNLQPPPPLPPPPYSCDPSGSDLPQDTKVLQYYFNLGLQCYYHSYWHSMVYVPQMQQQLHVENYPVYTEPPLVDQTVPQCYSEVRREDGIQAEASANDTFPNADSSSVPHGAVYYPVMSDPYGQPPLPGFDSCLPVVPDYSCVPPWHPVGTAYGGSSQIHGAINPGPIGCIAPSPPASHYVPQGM
Assay: log2 ratio of Biotin-Ahx-Ub-VS probe labelling (fragment/DMSO); higher = less target engagement (more negative = stronger competition), active = hit call of the paper (q ≤ 0.05, log2 ratio ≤ -1)
Conditions: compound concentration: 200 uM; treatment time: 3 h
Method in brief: (§1)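 HEK293T lysate (495 µg per sample, in Tris/CHAPS/IGEPAL buffer with protease inhibitors) was treated in triplicate with fragment at 200 µM or with DMSO for 3 h. It was then treated with Biotin-Ahx-Ub-VS (0.5 µM final) for 1 h. Labelled DUBs were NeutrAvidin-enriched, digested with LysC and trypsin, and run by diaPASEF LC-MS/MS. Spectronaut label-free quantities were global-median-normalised. Values are average log2 ratios fragment/DMSO by unpaired t-test, using proteins with ≥2 unique peptides.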

Compound	log2 ratio of Biotin-Ahx-Ub-VS probe labelling
O=C(CCl)N1CCCC2CCCCC21 (stereo not given)	-0.21
O=C(CCl)N1CCC(OCc2ccccc2F)CC1	-0.0579
O=C(CCl)N(Cc1ccsc1)C1CC1	0.115
O=C(CCl)N1CC2(CCOCC2)C1	-0.597
CN(C)C(=O)c1ccc(CNC(=O)CCl)cc1	0.104
CNC(=O)Cn1cc(NC(=O)CCl)cn1	-0.433
O=C(CCl)N1CCC[C@@H]1c1ccon1	0.188
CN1C(=O)c2ccc(NC(=O)CCl)cc2C1=O	0.35
Cl.Cn1nccc1C(NC(=O)CCl)c1ccccc1 (stereo not given)	-0.0316
O=C(CCl)NCC1(c2ccccc2)CC1	-1.4 (active)
Cc1n[nH]c(=O)c2c(NC(=O)CCl)oc(C)c12	0.211
CC(NC(=O)CCl)c1ccc2[nH]ncc2c1 (stereo not given)	0.186
Cc1ccc2nnc(CNC(=O)CCl)n2c1	0.205
O=C(CCl)Nc1cc(Cl)ccc1C(=O)O	-0.0259
O=C(CCl)Nc1ccc(Cl)c(F)c1	0.149

Target: ATXN3 (UniProt P54252)
Sequence (P54252 whole entry): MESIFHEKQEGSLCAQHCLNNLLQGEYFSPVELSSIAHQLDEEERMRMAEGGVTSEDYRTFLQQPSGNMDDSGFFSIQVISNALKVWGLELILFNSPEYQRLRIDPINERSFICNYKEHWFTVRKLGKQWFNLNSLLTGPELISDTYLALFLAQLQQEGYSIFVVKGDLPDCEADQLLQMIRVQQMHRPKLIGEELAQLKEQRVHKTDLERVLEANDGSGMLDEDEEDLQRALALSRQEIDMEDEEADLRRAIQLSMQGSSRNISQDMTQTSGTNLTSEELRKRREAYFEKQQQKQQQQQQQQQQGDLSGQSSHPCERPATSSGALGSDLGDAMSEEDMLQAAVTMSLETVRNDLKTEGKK
Assay: as above
Conditions: compound concentration: 200 uM; treatment time: 3 h
Method in brief: as §1

Compound	log2 ratio of Biotin-Ahx-Ub-VS probe labelling
CC(NC(=O)CCl)c1csc(-c2ccccc2)n1.Cl (stereo not given)	-0.556
CCN(C(=O)CCl)C1CCCCC1	-0.0119
CN(C)C(=O)c1ccc(NC(=O)CCl)cc1	-0.241
NC(=O)C1CCCN(C(=O)CCl)C1 (stereo not given)	-0.171
Cc1cccc(N(CCC#N)C(=O)CCl)c1C	0.0325
CC(NC(=O)CCl)c1cc2n(n1)CCCC2.Cl (stereo not given)	0.242
O=C(CCl)NCc1cccc(N2CCCC2=O)c1	-0.37
N#Cc1ccccc1N1CCN(C(=O)CCl)CC1	-1.16 (active)
Cl.Cn1nc2c(c1CNC(=O)CCl)CCCC2	-0.903
Cc1ccc(C(=O)NCCNC(=O)CCl)cc1	-0.159
Cc1nc(-c2cccc(NC(=O)CCl)c2)cs1	-0.742
Cl.O=C(CCl)N1CCc2ncncc2C1	-0.297
CC(NC(=O)CCl)c1cccc2ccccc12 (stereo not given)	-0.129
Cc1ccc(N(C(=O)CCl)C2C=CS(=O)(=O)C2)cc1 (stereo not given)	0.116
Cc1cccnc1NC(=O)C1CCN(C(=O)CCl)CC1.Cl	-0.281
O=C(CCl)N(C1=CCCCC1)C1CC1	-0.0892
O=C(CCl)N1CCN(C(=O)Nc2ccccc2)CC1	-0.281
CC(NC(=O)CCl)c1noc(Cc2ccccc2)n1 (stereo not given)	-0.275

Compound	log2 ratio of Biotin-Ahx-Ub-VS probe labelling
Cc1cccn2cc(CCNC(=O)CCl)nc12.Cl	-0.114
Cl.O=C(CCl)NC1(c2ncccn2)CCC1	0.0333
O=C(CCl)N1CCCC2CCCCC21 (stereo not given)	-0.321
O=C(CCl)N1CCC(OCc2ccccc2F)CC1	-0.708
O=C(CCl)N(Cc1ccsc1)C1CC1	-0.173
O=C(CCl)N1CC2(CCOCC2)C1	-0.356
CN(C)C(=O)c1ccc(CNC(=O)CCl)cc1	-0.0706
CNC(=O)Cn1cc(NC(=O)CCl)cn1	-0.517
O=C(CCl)N1CCC[C@@H]1c1ccon1	-1.28 (active)
CN1C(=O)c2ccc(NC(=O)CCl)cc2C1=O	-0.464
Cl.Cn1nccc1C(NC(=O)CCl)c1ccccc1 (stereo not given)	-0.49
O=C(CCl)NCC1(c2ccccc2)CC1	0.0359
Cc1n[nH]c(=O)c2c(NC(=O)CCl)oc(C)c12	0.117
CC(NC(=O)CCl)c1ccc2[nH]ncc2c1 (stereo not given)	-0.431
Cc1ccc2nnc(CNC(=O)CCl)n2c1	-0.0879
O=C(CCl)Nc1cc(Cl)ccc1C(=O)O	0.182
O=C(CCl)Nc1ccc(Cl)c(F)c1	-1.07 (active)

Target: T2, BAP1 (UniProt Q92560)
T2 sequence (whole entry): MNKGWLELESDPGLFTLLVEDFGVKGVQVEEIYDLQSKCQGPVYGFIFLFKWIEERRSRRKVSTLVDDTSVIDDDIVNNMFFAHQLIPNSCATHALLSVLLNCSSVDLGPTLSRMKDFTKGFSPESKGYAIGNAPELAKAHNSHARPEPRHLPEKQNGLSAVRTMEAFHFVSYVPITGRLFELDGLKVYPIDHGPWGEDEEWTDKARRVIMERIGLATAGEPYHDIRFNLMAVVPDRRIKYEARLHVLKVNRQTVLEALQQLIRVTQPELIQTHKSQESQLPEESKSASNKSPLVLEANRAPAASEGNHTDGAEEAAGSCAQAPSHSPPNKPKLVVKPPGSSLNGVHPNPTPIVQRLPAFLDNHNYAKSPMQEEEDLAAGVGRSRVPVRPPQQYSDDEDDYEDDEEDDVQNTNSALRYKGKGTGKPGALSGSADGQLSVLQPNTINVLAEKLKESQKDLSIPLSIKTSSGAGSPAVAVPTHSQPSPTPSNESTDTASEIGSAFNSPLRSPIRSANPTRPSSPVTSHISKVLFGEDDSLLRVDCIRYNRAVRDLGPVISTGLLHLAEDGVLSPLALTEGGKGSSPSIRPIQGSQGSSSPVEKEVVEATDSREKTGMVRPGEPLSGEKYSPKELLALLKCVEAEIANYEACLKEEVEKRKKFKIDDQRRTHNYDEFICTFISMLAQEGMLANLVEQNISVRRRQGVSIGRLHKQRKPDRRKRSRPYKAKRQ
Assay: as above
Conditions: compound concentration: 200 uM; treatment time: 3 h
Method in brief: as §1

Compound	log2 ratio of Biotin-Ahx-Ub-VS probe labelling
CC(NC(=O)CCl)c1csc(-c2ccccc2)n1.Cl (stereo not given)	-3.84 (active)
CCN(C(=O)CCl)C1CCCCC1	0.174
CN(C)C(=O)c1ccc(NC(=O)CCl)cc1	-3.59 (active)
NC(=O)C1CCCN(C(=O)CCl)C1 (stereo not given)	-0.437
Cc1cccc(N(CCC#N)C(=O)CCl)c1C	-0.645
CC(NC(=O)CCl)c1cc2n(n1)CCCC2.Cl (stereo not given)	-1.36 (active)
O=C(CCl)NCc1cccc(N2CCCC2=O)c1	-3.09 (active)
N#Cc1ccccc1N1CCN(C(=O)CCl)CC1	-1.32 (active)
Cl.Cn1nc2c(c1CNC(=O)CCl)CCCC2	-2.53 (active)
Cc1ccc(C(=O)NCCNC(=O)CCl)cc1	-1.49 (active)
Cc1nc(-c2cccc(NC(=O)CCl)c2)cs1	-3.5 (active)
Cl.O=C(CCl)N1CCc2ncncc2C1	-0.732
CC(NC(=O)CCl)c1cccc2ccccc12 (stereo not given)	-4.13 (active)
Cc1ccc(N(C(=O)CCl)C2C=CS(=O)(=O)C2)cc1 (stereo not given)	-0.0645
Cc1cccnc1NC(=O)C1CCN(C(=O)CCl)CC1.Cl	-0.703
O=C(CCl)N(C1=CCCCC1)C1CC1	-0.204
O=C(CCl)N1CCN(C(=O)Nc2ccccc2)CC1	-0.529
CC(NC(=O)CCl)c1noc(Cc2ccccc2)n1 (stereo not given)	-2.73 (active)

Compound	log2 ratio of Biotin-Ahx-Ub-VS probe labelling
Cc1cccn2cc(CCNC(=O)CCl)nc12.Cl	-0.597
Cl.O=C(CCl)NC1(c2ncccn2)CCC1	-0.171
O=C(CCl)N1CCCC2CCCCC21 (stereo not given)	-0.281
O=C(CCl)N1CCC(OCc2ccccc2F)CC1	-0.64
O=C(CCl)N(Cc1ccsc1)C1CC1	-0.841
O=C(CCl)N1CC2(CCOCC2)C1	-0.382
CN(C)C(=O)c1ccc(CNC(=O)CCl)cc1	-2.84 (active)
CNC(=O)Cn1cc(NC(=O)CCl)cn1	-1.67 (active)
O=C(CCl)N1CCC[C@@H]1c1ccon1	-2.4 (active)
CN1C(=O)c2ccc(NC(=O)CCl)cc2C1=O	-3.58 (active)
Cl.Cn1nccc1C(NC(=O)CCl)c1ccccc1 (stereo not given)	-4.27 (active)
O=C(CCl)NCC1(c2ccccc2)CC1	-1.15 (active)
Cc1n[nH]c(=O)c2c(NC(=O)CCl)oc(C)c12	0.169
CC(NC(=O)CCl)c1ccc2[nH]ncc2c1 (stereo not given)	-3.42 (active)
Cc1ccc2nnc(CNC(=O)CCl)n2c1	-1.05 (active)
O=C(CCl)Nc1cc(Cl)ccc1C(=O)O	-0.0627
O=C(CCl)Nc1ccc(Cl)c(F)c1	-3.03 (active)
